Data as given in PubChem BioAssay (Tox21).
“And” between values parts separate entries of the source, which are not always exact repeats. Equal values may be shown once. Inconclusive results are not listed. The source made the active and inactive calls. Unless noted, calls follow the shape of the dose curve; as a rule, active = well fitted curve in the direction sought with a large enough effect in the repeat runs; inconclusive = weak or mixed curves; inactive = no such curve, though single readings can be large; an effect the other way counts as inactive or inconclusive.

What was measured:
[1] = qHTS assay to identify small molecule antagonists of the androgen receptor (AR) signaling pathway using the MDA cell line in the presence of 0.5 nM R1881 - cell viability counter screen (AID 1259242); also: nearly all actives have a fitted effect of over 45% in size; also: potency is read from the fitted curve at half-maximal effect
Method in brief: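 Cytotoxicity toward MDA-kb2 cells is measured by CellTiter-Fluor live-cell protease fluorescence after 16 hr compound exposure at 37C in the presence of 0.5 nM R1881 stimulator.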

[2] = qHTS assay to identify small molecule HDAC inhibitors (AID 1259364); also: nearly all actives have a fitted effect of over 45% in size; also: potency is read from the fitted curve at half-maximal effect; as to activity change, negative = inhibition: top concentration of the series differs between compounds
Method in brief: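 Homogeneous cell-based luminescent assay of endogenous class I/II HDAC activity; HCT-116 cells, 2 h compound exposure, 30 min HDAC-Glo development at RT.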

[3] = qHTS assay to identify small molecule HDAC inhibitors - cell viability counter screen (AID 1259365); also: series mostly up to about 92 µM; nearly all actives have a fitted effect of over 50% in size
Method in brief: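 Cytotoxicity was gauged in wild-type HCT-116 cells after a brief 2hr treatment with DMSO-dissolved compounds at 37C and 5% CO2, using CellTiter-Glo luminescence developed for 30min at room temperature.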

[4] = qHTS assay to identify small molecule agonists of the sonic hedgehog signaling (Shh) pathway - cell viability counter screen (AID 1259366); also: nearly all actives have a fitted effect of over 50% in size; also: potency is read from the fitted curve at half-maximal effect
Method in brief: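 Stable Gli1-Luc NIH/3T3 clone, 2,000 cells/well. Compound exposure 24hr at 37C. Read-out: CellTiter-Fluor fluorescence.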

[5] = qHTS assay to identify small molecule antagonists of the sonic hedgehog signaling (Shh) pathway - cell viability counter screen (AID 1259367); also: nearly all actives have a fitted effect of over 55% in size; also: potency is read from the fitted curve at half-maximal effect
Method in brief: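 NIH/3T3-derived Gli1-Luc reporter cells (2,000 per well) rested 4 hr at 37 C, then received DMSO compounds plus conditioned medium. After 23 hr of treatment, CellTiter-Fluor was added for 1 hr at 37C and fluorescence read.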

[6] = qHTS assay to identify small molecule agonists of the sonic hedgehog signaling (Shh) pathway (AID 1259368; calls by dose curve;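 also: NIH/3T3-derived 3T3Gli1-Luc cells carrying a stable Gli1-driven firefly luciferase reporter; series mostly up to about 92 µM; nearly all actives have a fitted effect of over 15% in size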)
Method in brief: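 Steps: seed 3T3 Gli1-Luc cells, incubate 4 hr at 37 C, pin-transfer compounds in DMSO alongside a positive control, incubate 24 hr, add luciferase detection reagent, wait 30 min at room temperature, read luminescence.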

[7] = qHTS assay to identify small molecule antagonists of the sonic hedgehog signaling (Shh) pathway (AID 1259369; calls by dose curve; also: nearly all actives have a fitted effect of over 45% in size; also: potency is read from the fitted curve at half-maximal effect)
Method in brief: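 Inhibition of Shh signalling is measured as reduced Gli1-response-element firefly luciferase output in an NIH/3T3-derived stable reporter clone stimulated with conditioned medium for 24hr.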

[8] = molecular target: Estrogen receptor beta (Homo sapiens) (UniProt Q92731); assay: qHTS assay to identify small molecule agonists of the estrogen receptor beta (ER-beta) signaling pathway (AID 1259377; active = well fitted activation curve with a large enough effect in the signal ratio in the repeat runs, not every such curve was filed as active; the % refers to the signal ratio)
Chain of Estrogen receptor beta (Homo sapiens) (Q92731 whole entry, looked up): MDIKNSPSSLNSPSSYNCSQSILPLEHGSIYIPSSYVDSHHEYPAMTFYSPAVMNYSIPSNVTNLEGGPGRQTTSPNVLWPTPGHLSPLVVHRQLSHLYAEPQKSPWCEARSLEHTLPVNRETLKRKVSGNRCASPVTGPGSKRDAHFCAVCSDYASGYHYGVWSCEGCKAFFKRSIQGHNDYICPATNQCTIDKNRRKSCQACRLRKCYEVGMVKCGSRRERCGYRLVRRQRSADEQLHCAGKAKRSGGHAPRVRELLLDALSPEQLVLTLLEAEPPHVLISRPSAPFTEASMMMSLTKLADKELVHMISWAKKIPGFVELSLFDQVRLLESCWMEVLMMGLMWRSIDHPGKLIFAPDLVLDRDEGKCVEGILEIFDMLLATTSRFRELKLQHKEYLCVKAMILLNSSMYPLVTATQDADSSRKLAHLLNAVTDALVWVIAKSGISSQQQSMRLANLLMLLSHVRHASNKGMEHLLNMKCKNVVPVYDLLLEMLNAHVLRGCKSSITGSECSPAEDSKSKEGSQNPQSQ
Method in brief: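 Measured by fluorescence intensity from a B/G FRET beta-lactamase substrate (2 h, room temperature) in ER-beta-UAS-bla HEK293T cells treated with DMSO-dissolved compounds for 16 hr at 37C and 5% CO2.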

[9] = molecular target: Estrogen receptor beta (Homo sapiens) (UniProt Q92731); assay: qHTS assay to identify small molecule antagonists of the estrogen receptor beta (ER-beta) signaling pathway (AID 1259378; active = well fitted inhibition curve with a large enough effect in the signal ratio in the repeat runs, not every such curve was filed as active; the % refers to the signal ratio; also: potency is read from the fitted curve at half-maximal effect)
Method in brief: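 ER-beta-UAS-bla HEK293T (GripTite) cells in 2% charcoal-stripped FBS medium were preincubated 6 hr at 37C, dosed with compound, then stimulated with 1 nM E2 (final) for 16 hr; beta-lactamase reporter read by B/G FRET fluorescence after 2 hr substrate loading.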

[10] = qHTS assay to identify small molecule agonists of the androgen receptor (AR) signaling pathway in the presence of an antagonist - cell viability counter screen (AID 1259379); also: nearly all actives have a fitted effect of over 25% in size; also: potency is read from the fitted curve at half-maximal effect;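 as to activity change, negative = cytotoxicity: MDA-kb2 human breast cancer cells carrying an MMTV luciferase reporter; series mostly up to about 92 µM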
Method in brief: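 Fluorescence from CellTiter-Fluor, added after 15 hr and read 1 hr later, gave cell viability. Cells were MDA-kb2 exposed to compounds (15 concentrations) in the presence of 3.0uM nilutamide at 37C, 0% CO2.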

[11] = qHTS assay to identify small molecule agonists of the estrogen receptor beta (ER-beta) signaling pathway - cell viability counter screen (AID 1259380); also: nearly all actives have a fitted effect of over 30% in size; also: potency is read from the fitted curve at half-maximal effect
Method in brief: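 Same-well viability counter screen. Cells: ER-beta-UAS-bla HEK293T, plated 6 hr before compound, in 2% charcoal-stripped FBS. Compound exposure 16 hr, 37C; viability by CellTiter-Glo luminescence after 30 min at room temperature.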

[12] = qHTS assay to identify small molecule antagonists of the estrogen receptor beta (ER-beta) signaling pathway - cell viability counter screen (AID 1259382); also: nearly all actives have a fitted effect of over 55% in size; also: potency is read from the fitted curve at half-maximal effect; as to activity change, negative = cytotoxicity: series mostly up to about 92 µM
Method in brief: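 Following a 6 hr plating period, HEK293T cells carrying a UAS-driven beta-lactamase reporter under ER-beta control received compounds and 1nM E2 (final). After 16 hr at 37C and 2 hr substrate loading, CellTiter-Glo luminescence indicated viability.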

[13] = qHTS assay to identify small molecule agonists or antagonists of the thyroid stimulating hormone receptor (TSHR) signaling pathway - wild type cell line counter screen (AID 1259384; calls by dose curve)
Method in brief: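 Wild-type HEK293 cells were plated 18 h at 37 C/5% CO2, pin-dosed with compound plus Ro20-1724 medium, held 30 min at room temperature, then given cAMP-d2 and anti-cAMP-cryptate; fluorescence was read after 1 h. Fifteen concentrations, triplicate.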

[14] = molecular target: Thyrotropin receptor (Homo sapiens) (UniProt P16473); assay: qHTS assay to identify small molecule antagonists of the thyroid stimulating hormone receptor (TSHR) signaling pathway (AID 1259385; calls by dose curve; also: nearly all actives have a fitted effect of over 20% in size; also: potency is read from the fitted curve at half-maximal effect)
Chain of Thyrotropin receptor (Homo sapiens) (P16473 whole entry, looked up): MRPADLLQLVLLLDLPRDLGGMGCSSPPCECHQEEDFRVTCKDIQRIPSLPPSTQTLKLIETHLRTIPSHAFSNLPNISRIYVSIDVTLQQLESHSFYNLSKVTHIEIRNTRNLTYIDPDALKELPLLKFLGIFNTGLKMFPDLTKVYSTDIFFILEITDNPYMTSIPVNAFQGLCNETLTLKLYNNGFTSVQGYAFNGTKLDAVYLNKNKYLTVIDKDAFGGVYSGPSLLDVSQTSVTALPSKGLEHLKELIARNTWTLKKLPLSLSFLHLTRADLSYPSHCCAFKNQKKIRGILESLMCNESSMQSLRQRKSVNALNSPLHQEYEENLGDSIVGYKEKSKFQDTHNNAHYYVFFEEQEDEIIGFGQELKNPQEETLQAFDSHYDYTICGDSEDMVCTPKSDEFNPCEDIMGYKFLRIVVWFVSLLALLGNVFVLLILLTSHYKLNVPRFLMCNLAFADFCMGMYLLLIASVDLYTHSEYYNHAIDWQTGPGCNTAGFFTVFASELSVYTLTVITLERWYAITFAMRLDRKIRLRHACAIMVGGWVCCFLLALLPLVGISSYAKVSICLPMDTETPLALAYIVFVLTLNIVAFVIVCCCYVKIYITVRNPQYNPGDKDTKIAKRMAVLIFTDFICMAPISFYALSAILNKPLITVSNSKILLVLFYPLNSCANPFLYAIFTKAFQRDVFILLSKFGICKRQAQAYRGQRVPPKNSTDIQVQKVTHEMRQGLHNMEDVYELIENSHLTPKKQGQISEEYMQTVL
Method in brief: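 TSHR-HEK293 cells were plated and held 18 h at 37C/5% CO2, then given compound plus Ro20-1724 and stimulated with TSH at 1.5 ng/mL final. After 30 min at room temperature, cAMP was detected with cAMP-d2/anti-cAMP-cryptate (1 h) by fluorescence.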

[15] = qHTS assay to identify small molecule agonists of the estrogen receptor alpha (ER-alpha) signaling pathway in the presence of an antagonist - cell viability counter screen (AID 1259386);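 also: cells exposed to compounds for 22 h at 37 °C before the viability read; nearly all actives have a fitted effect of over 30% in size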; also: potency is read from the fitted curve at half-maximal effect; as to activity change, negative = cytotoxicity: series mostly up to about 92 µM
Method in brief: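 Cells are starved of estrogens for 5 days in charcoal-stripped serum, seeded for 24hr and co-treated with ICI-182,780 (10.0nM final) and test compounds. After 22hr at 37C, viability is read as CellTiter-Fluor fluorescence.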

[16] = molecular target: Estrogen receptor (Homo sapiens) (UniProt P03372); assay: qHTS assay to identify small molecule agonists of the estrogen receptor alpha (ER-alpha) signaling pathway in the presence of an antagonist (AID 1259383; calls by dose curve; also: top concentration of the series differs between compounds; nearly all actives have a fitted effect of over 15% in size)
Chain of Estrogen receptor (Homo sapiens) (P03372 whole entry, looked up): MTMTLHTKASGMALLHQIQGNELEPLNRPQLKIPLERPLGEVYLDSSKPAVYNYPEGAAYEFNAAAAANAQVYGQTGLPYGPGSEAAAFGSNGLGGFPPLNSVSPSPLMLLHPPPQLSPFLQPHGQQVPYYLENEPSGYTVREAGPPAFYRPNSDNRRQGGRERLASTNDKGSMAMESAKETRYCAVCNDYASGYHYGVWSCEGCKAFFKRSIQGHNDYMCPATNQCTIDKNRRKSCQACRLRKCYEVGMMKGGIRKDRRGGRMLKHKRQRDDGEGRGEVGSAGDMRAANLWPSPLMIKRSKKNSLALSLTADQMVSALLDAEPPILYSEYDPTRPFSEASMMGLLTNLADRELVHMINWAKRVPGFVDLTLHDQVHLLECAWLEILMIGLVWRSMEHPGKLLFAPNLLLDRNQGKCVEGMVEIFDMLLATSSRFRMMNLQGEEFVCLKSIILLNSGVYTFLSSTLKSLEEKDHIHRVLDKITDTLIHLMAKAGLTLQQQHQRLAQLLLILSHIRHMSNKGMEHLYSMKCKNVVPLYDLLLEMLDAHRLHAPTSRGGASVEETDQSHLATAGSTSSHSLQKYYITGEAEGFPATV
Method in brief: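 Cells are hormone-deprived for 5 days (charcoal-stripped FBS, no phenol red), plated for 24hr, spiked with 10.0nM ICI-182,780, then dosed at 15 concentrations. After 22hr at 37C, ONE-Glo luminescence reports ERE-luciferase activity.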

[17] = molecular target: Androgen receptor (Homo sapiens) (UniProt P10275); assay: qHTS assay to identify small molecule agonists of the androgen receptor (AR) signaling pathway in the presence of an antagonist (AID 1259381; calls by dose curve; also: nearly all actives have a fitted effect of over 15% in size)
Chain of Androgen receptor (Homo sapiens) (P10275 whole entry, looked up): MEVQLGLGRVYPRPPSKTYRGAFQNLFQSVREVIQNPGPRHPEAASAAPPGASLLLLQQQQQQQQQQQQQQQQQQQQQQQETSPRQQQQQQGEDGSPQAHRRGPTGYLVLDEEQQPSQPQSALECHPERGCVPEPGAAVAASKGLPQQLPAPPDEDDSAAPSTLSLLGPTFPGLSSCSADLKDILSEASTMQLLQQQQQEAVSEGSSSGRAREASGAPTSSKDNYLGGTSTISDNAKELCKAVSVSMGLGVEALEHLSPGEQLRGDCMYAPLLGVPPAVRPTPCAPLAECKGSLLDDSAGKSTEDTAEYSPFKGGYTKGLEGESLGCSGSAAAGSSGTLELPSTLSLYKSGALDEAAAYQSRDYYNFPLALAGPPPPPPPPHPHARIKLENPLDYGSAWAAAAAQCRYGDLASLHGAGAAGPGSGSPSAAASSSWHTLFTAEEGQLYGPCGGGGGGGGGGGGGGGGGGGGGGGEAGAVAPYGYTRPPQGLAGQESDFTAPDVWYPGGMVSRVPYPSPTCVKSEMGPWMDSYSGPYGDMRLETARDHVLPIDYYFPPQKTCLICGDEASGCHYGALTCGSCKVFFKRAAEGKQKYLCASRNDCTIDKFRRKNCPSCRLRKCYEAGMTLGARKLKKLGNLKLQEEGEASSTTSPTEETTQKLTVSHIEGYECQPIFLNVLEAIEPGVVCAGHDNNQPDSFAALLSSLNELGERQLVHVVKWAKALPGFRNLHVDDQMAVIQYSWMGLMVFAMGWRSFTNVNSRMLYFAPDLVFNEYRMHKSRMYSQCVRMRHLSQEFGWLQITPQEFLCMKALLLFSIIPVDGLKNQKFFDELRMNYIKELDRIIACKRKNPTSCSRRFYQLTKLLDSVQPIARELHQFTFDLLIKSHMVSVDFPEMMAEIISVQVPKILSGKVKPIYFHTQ
Method in brief: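 Cells are MDA-kb2 (human breast carcinoma, MMTV-luc, AR/GR responsive). Nilutamide is present at 3.0uM final throughout; compounds are added at 15 concentrations and incubated 16hr at 37C before ONE-Glo luminescence detection.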

[18] = qHTS assay to identify small molecule phospholipidosis (PLD) inducers (AID 1259344; active = well fitted curve in the direction sought with a large enough effect; an effect the other way counts as inactive or inconclusive)
Method in brief: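 HepG2 cells on collagen I, attached 4 h at 37 C, were co-treated with compound and LipidTOX Red dye for 24 h at 37 C, then fixed with paraformaldehyde plus Hoechst 33342 and imaged by high-content microscopy for phospholipid accumulation.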
% is scaled to controls: 0 for no effect and ±100 for the full control effect.

CCCC(=O)OCCc1ccccc1
inactive: Potency [1] | Potency [2] | Potency [3] | Potency [4] | Potency [5] | Potency [6] | Potency [7] | Potency [8] | Potency [9] | Potency [10] | Potency [11] | Potency [12] | outcome [13] | Potency [14] | Potency [15]

CCC(CC)C(C)CCOC(C)=O (stereo not given)
inactive: Potency [1] | Potency [2] | Potency [3] | Potency [4] | Potency [5] | Potency [6] | Potency [7] | Potency [8] | Potency [9] | Potency [10] | Potency [11] | Potency [12] | outcome [13] | Potency [14]

CCC(C)n1ncn(-c2ccc(N3CCN(c4ccc(OC[C@H]5CO[C@](Cn6cncn6)(c6ccc(Cl)cc6Cl)O5)cc4)CC3)cc2)c1=O (stereo not given in full)
inactive: Potency [1] | Potency [2] | Potency [3] | Potency [4] | Potency [5] | Potency [6] | Potency [10] | Potency [12] | Potency [16] | outcome [13] | Potency [14] | Potency [15]

Cc1ccc(-c2ccccc2)cc1
inactive: Potency [1] | Potency [2] | Potency [3] | Potency [4] | Potency [5] | Potency [6] | Potency [7] | Potency [8] | Potency [10] | Potency [11] | Potency [12] | outcome [13] | Potency [14] | Potency [15]

CC(=O)[C@H]1CC[C@H]2[C@@H]3CCC4=CC(=O)CC[C@]4(C)[C@H]3CC[C@]12C
active: Potency [7] 9.63 µM and 6.11 µM | Potency [10] 60.8 µM | Potency [11] 54.2 µM and 61.1 µM | Potency [12] 54.2 µM and 61.1 µM
inactive: Potency [1] | Potency [2] | Potency [3] | Potency [4] | Potency [5] | Potency [6] | Potency [16] | Potency [15]

C=CCCC(=O)/C=C/C1C(C)=CCCC1(C)C (stereo not given)
inactive: Potency [1] | Potency [2] | Potency [3] | Potency [4] | Potency [5] | Potency [6] | Potency [7] | Potency [8] | Potency [9] | Potency [10] | Potency [11] | Potency [12] | Potency [15]

Cc1ccc(N/N=c2\c(=O)cc/c(=N\Nc3ccc(S(=O)(=O)O)cc3)c2=O)c(C)c1
active: Potency [1] 48.6 µM | Potency [2] 19.3 µM | Potency [4] 30.6 µM | Potency [5] 27.3 µM | Potency [10] 27.3 µM | Potency [15] 34.4 µM
inactive: Potency [3] | Potency [6] | Potency [8] | Potency [11] | Potency [12] | Potency [16] | Potency [14]

CCCCCCC1CCCC(=O)O1 (stereo not given)
inactive: Potency [1] | Potency [2] | Potency [3] | Potency [4] | Potency [5] | Potency [6] | Potency [7] | Potency [10] | Potency [12] | outcome [13] | Potency [14] | Potency [15]

COc1ccc2cc1Oc1ccc(cc1)C[C@H]1c3c(cc4c(c3Oc3cc5c(cc3OC)CCN(C)[C@@H]5C2)OCO4)CCN1C
inactive: Potency [2] | Potency [3] | Potency [6] | outcome [17] | Potency [12]
active: Potency [1] 21.1 µM | Potency [4] 11.9 µM | Potency [5] 15 µM | Potency [7] 3.76 µM | Potency [10] 26.6 µM | Potency [11] 26.6 µM | Potency [14] 23.7 µM | Potency [15] 13.3 µM

CN1CCC[C@@H]1CCO[C@](C)(c1ccccc1)c1ccc(Cl)cc1
inactive: Potency [2] | Potency [3] | Potency [6] | outcome [13] | Potency [15]
active: Potency [1] 26.6 µM | Potency [4] 23.7 µM | Potency [7] 26.6 µM | Potency [9] 18.8 µM | Potency [10] 29.8 µM | Potency [11] 23.7 µM | Potency [12] 21.1 µM | Potency [14] 29.8 µM

Nc1ccc(Oc2ccc(Cl)cc2)cc1
inactive: Potency [1] | Potency [2] | Potency [3] | Potency [4] | Potency [5] | Potency [6] | Potency [8] | Potency [10] | Potency [12] | outcome [13] | Potency [14] | Potency [15]

Cc1nc2n(c(=O)c1CCN1CCC(c3noc4cc(F)ccc34)CC1)CCCC2
inactive: Potency [1] | Potency [18] | Potency [2] | Potency [3] | Potency [4] | Potency [5] | Potency [6] | Potency [10] | Potency [12] | Potency [16] | outcome [13] | Potency [15]

CCc1oc2ccccc2c1C(=O)c1cc(I)c(O)c(I)c1
inactive: Potency [1] | Potency [18] | Potency [2] | Potency [3] | Potency [4] | Potency [5] | Potency [6] | Potency [16] | outcome [13] | Potency [14]

C[C@@H](O)[C@H](N)C(=O)O
inactive: viability change, negative = cytotoxic [1] 0.742% [at 19 µM] | Potency [18] | activity change, negative = inhibition [2] -3.34% [at 19 µM] | activity change, negative = cytotoxicity [3] -2.68% [at 19 µM] | viability change, negative = cytotoxic [5] 3.97% [at 19 µM] | activity change [6] 0.344% [at 18.9 µM, active compounds read high] | activity change, negative = inhibition [7] 10.6% [at 19 µM] | activity change, negative = cytotoxicity [10] -0.428% [at 19 µM] | activity change, negative = cytotoxicity [12] 0.119% [at 19 µM] | activity change, negative = cytotoxicity [15] 2.14% [at 19 µM]

CCC(=O)C(=O)CC
inactive: Potency [1] | Potency [2] | Potency [3] | Potency [4] | Potency [5] | Potency [6] | Potency [10] | Potency [11] | Potency [12] | outcome [13] | Potency [14] | Potency [15]

COC(=O)C1=C(C)NC(C)=C(C(=O)OCCN2CCN(C(c3ccccc3)c3ccccc3)CC2)C1c1cccc([N+](=O)[O-])c1 (stereo not given)
inactive: Potency [1] | Potency [18] | Potency [2] | Potency [3] | Potency [5] | Potency [6] | Potency [8] | Potency [11] | Potency [12] | Potency [16] | Potency [15]

CN(C)Cc1cc(C(C)(C)C)c(O)c(C(C)(C)C)c1
inactive: Potency [1] | Potency [2] | Potency [3] | Potency [4] | Potency [5] | Potency [6] | Potency [8] | outcome [13] | Potency [15]

CCCNCCC
inactive: Potency [1] | Potency [2] | Potency [3] | Potency [4] | Potency [5] | Potency [6] | Potency [7] | Potency [8] | Potency [10] | Potency [12] | outcome [13] | Potency [14] | Potency [15]
